From PubChem BioAssay AID493169 (National Center for Advancing Translational Sciences (NCATS), 2011)
Results filed as inconclusive are left out. Entries that show only a call come without a potency. Activity calls are given as the source filed them. The call rests on the fitted dose curve; in most records, active means well fitted inhibition curve with a large enough effect; inconclusive means small, poorly fitted or top-dose-only effect; inactive means flat fitted curve, though single readings scatter.

Test: CHOP2 Reporter Counterscreen Assay for Inhibitors of Ubiquitin-specific Protease USP2a;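 further: activated enterokinase alone at 50 pM in a cell-free format rather than USP2a or CHOP2; nearly all actives have a fitted effect of over 55% in size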
Settings: purified enterokinase, fluorogenic substrate, 485/531 nm; series mostly up to 38.3 µM
How it was run: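 Fluorescence (485/531 nm) read 10 min after adding 25nM reporter substrate to 50 pM activated EK preincubated 30 min RT with compound; Tris pH 8.0/CaCl2/CHAPS buffer. Data normalized to buffer-alone inhibition; concentration-response curves fitted.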
Potency means the concentration at half of the fitted maximal effect.

| Compound | Potency |
| --- | --- |
| CCCCCCCCCCOC(=O)Cn1c(COc2cccc(C)c2)[n+](C)c2ccccc21 | 10 µM (active) |
| Cc1cc(-c2csc(NC(=O)c3ccc(=O)[nH]c3)n2)c(C)n1Cc1ccccc1 | inactive |
| NS(=O)(=O)c1ccc(NC(=O)/C=C/c2cn(-c3ccccc3)nc2-c2cccc(Cl)c2)cc1 | inactive |
| O=[N+]([O-])c1ccc(Sc2nnnn2-c2ccccc2)c(Cl)c1 | inactive |
| C#CCOCCOCCOCCNc1nc(N2CCN(C(=O)CCCCCCCCCCNC(=O)[C@H]([C@@H](C)CC)n3cc(CCCCCN)nn3)CC2)nc(N2CCN(C(=O)CCCCCCCCCCNC(=O)[C@H]([C@@H](C)CC)n3cc(CCCCN=C(N)N)nn3)CC2)n1 | 2.24 µM (active) |
| CCO[C@H]1OC(C(=O)N2CCCCCCC2)=C[C@@H](c2ccc(C(F)(F)F)cc2)[C@@H]1CCCO | inactive |
| COC(=O)CC1Oc2ccc(C)cc2NC1=O (stereo not given) | inactive |
| O=C(CSc1ccc2nnc(-c3cccc(F)c3)n2n1)N1CCCc2ccccc21 | inactive |
| O=C(Nc1cnn(Cc2ccccc2)c1)c1nc2ncccn2n1 | inactive |
| CNC(=O)NC(=O)CSc1ccc(NC(C)=O)cc1 | inactive |
| CCN1C(=O)CSc2ccc(C(=O)NC3CCCCC3)cc21 | inactive |
| O=C(CSc1nc2ccccc2[nH]1)Nc1ccc2c(c1)OCCO2 | inactive |
| CCOc1ccc(S(=O)(=O)N(CC(=O)O)c2ccccc2)cc1 | inactive |
| O=C1CCCc2nc(N3CCN(c4ccccc4)CC3)ncc21 | inactive |
| O=C(c1ccccc1N(Cc1ccccc1)S(=O)(=O)c1ccccc1)N1CCOCC1 | inactive |
| C#CCOCCOCCOCCNc1nc(N2CCN(C(=O)CCCCCCCCCCNC(=O)Cn3cc(CCCCCN)nn3)CC2)nc(N2CCN(C(=O)CCCCCCCCCCNC(=O)Cn3cc(CCCCCN)nn3)CC2)n1 | 10 µM (active) |
| CC(=O)Nc1ccc(NC(=O)[C@@H](NC(=O)c2cccc(C)c2)C(C)C)cc1 | inactive |
| CN(C)C=Nc1ncc2c3ccccc3n(CCN(C)C)c2c1C#N | inactive |
| O=[N+]([O-])/C(C(Cl)=C(Cl)Cl)=C(\Sc1ccccc1)N1CCCCC1 | inactive |
| C=CCSC1=N/C(=C\C=C\c2ccco2)C(=O)S1 | 7.94 µM (active) |

| Compound | Potency |
| --- | --- |
| N=C1/C(=C\c2ccc(-c3cccc(Cl)c3)o2)C(=O)N=C2SC=C(c3ccccc3)N12 | inactive |
| Cc1noc(/C=C/NCc2cccnc2)c1S(=O)(=O)N(C)CC(=O)N1CCc2ccccc21 | inactive |
| COc1cc(NC(=O)COC(=O)CSc2ccccc2F)c(C)cc1[N+](=O)[O-] | inactive |
| C=CCn1c(O)c(C(CC)=NCCN2CCOCC2)c(=O)[nH]c1=O | inactive |
| CC[C@]12c3[nH]c4cc(-c5ccco5)ccc4c3CCN1C(=O)[C@@H](CC(=O)NC/C=C(\C)CCC=C(C)C)C[C@@H]2C(=O)N1CCN(C(=O)C2CC2)CC1 | inactive |
| COCc1c(C(=O)OCC(=O)c2c(N)n(CC(C)C)c(=O)n(C)c2=O)oc2ccccc12 | inactive |
| CCOc1ccc(NC(=O)CSc2nnc(Cn3c(=O)sc4ccccc43)n2C)cc1 | inactive |
| O=[N+]([O-])c1cc(-c2nnc(Nc3ccccc3)c3ccccc23)ccc1N1CCOCC1 | inactive |
| CSC1=NCCN1C(=O)Cc1ccc(F)cc1 | inactive |
| CC1=NN(C(=O)c2csc(C)c2C)C(O)(C(F)(F)F)C1 (stereo not given) | inactive |
| O=C(Nc1ccc(Nc2ccncc2)cc1)c1ccc(Nc2ccnc3ccc([N+](=O)[O-])cc23)cc1 | 3.55 µM (active) |
| O=C(NCC(c1cccnc1)N1CCN(c2ccc(F)cc2)CC1)OCc1ccccc1 (stereo not given) | inactive |
| O=C(COC(=O)c1cccc(S(=O)(=O)N2CCc3ccccc32)c1)NC1CCS(=O)(=O)C1 (stereo not given) | inactive |
| Cc1cccc(NC(=S)NCc2ccc3c(c2)cc(C)n3C)c1C | inactive |
| CCOC(=O)C1CCN(CC(O)COc2ccc(C(C)(C)C)cc2)CC1 (stereo not given) | inactive |
| CCc1cc(C(=O)N=Nc2c(O)[nH]c3ccc([N+](=O)[O-])cc23)c2ccccc2n1 | 8.91 µM (active) |
| O=C(CSc1nccc(=O)[nH]1)N1N=C2/C(=C/c3ccco3)CCCC2C1c1ccco1 (stereo not given) | 8.91 µM (active) |
| CC1=NN(c2ccc(C(=O)O)cc2)C(=O)/C1=C\c1ccc(OC(=O)c2cccs2)cc1 | 3.55 µM (active) |
| C#CCOCCOCCOCCNc1nc(N2CCN(C(=O)CCCCCCCCCCNC(=O)Cn3cc(C[C@@H](C)O)nn3)CC2)nc(N2CCN(C(=O)CCCCCCCCCCNC(=O)[C@@H]([C@H](C)CC)n3cc(CCCCCN)nn3)CC2)n1 | 5.62 µM (active) |
| Cc1ccc(C)n1NC(=O)c1ccccc1O | inactive |
